From PubChem BioAssay
CHX counter: affects cycloheximide protein synthesis inhibition readout, counter-screen; max response, %; cell reporter, cycloheximide protein synthesis inhibition counterscreen; 300,000 tested, 12% active; in the data active = max response mostly above about 13%, no sharp cut-off; inactive = mostly below about 14%; note: read at 38.3 µM for the half of the compounds with a filed dose
HCMV antiviral: blocks human cytomegalovirus replication; 410,000 tested, 4.5% active; activity change, negative = inhibition, % at 57.5 µM; HFF cells, HCMV-luciferase reporter, 72 h; active compounds read low; in the data active = activity change below about -60%; inconclusive = no clear call, values can overlap the other calls; inactive = above about -39%
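Cell-based, HFFs, 1000 cells/well, 16 h 37C; cpds in DMSO + HCMV-luc, MOI 1 PFU/cell; 72 h 37C; OneGlo luminescence after 5 min RT; norm. to buffer vs Salinomycin 10uM.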
Shiga toxin inh: Shiga toxin inhibition. inhibition, % at 38.7 µM. Vero cells, Shiga toxin protein synthesis inhibition reporter. 290,000 tested, 9.2% active; in the data active = inhibition mostly above about 28%, no sharp cut-off; inactive = mostly below about 43%
Pf growth 96h: P. falciparum growth inhibition at 96 hours. P. falciparum luciferase reporter growth, 96 h. Potency, µM (titrated, usually from 28.7 µM), most hits filed as inhibitors. 320,000 tested, 6.9% active
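Two-generation exposure (96 h) targets delayed-death phenotype. Reporter parasites carrying integrated firefly luciferase, in red cells at 2% hematocrit and 0.05% parasitemia final, kept at 37 C, 5% CO2; luminescence loss indicates inhibition.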
HCV inhibitor: HCV inhibition; Huh7.5.1 HCVcc-Cre infection, luciferase reporter, 44 h; Potency, µM (series often up to 41.8 µM), usual class: inhibitors; 340,000 tested, 3.4% active; AID 651820
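Cells seeded at 1,000/well and cultured 4 h, then compounds added followed by HCVcc-Cre virus (~0.5 moi). After 44 h further culture, luciferase substrate was added, plates held 15 min at room temperature, and luminescence read for 15 sec.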
Pf growth 48h: P. falciparum growth inhibition at 48 hours (one generation); P. falciparum luciferase growth in erythrocytes, 48 h; Potency, µM (highest dose often 28.7 µM), actives largely listed as inhibitors; AID 504832; 310,000 tested, 5.9% active
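Firefly luciferase activity from engineered P. falciparum reports growth; inhibitors lower the luminescent signal. Cultures contained 2% hematocrit erythrocytes at 0.1% final parasitemia.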
Hits are given with their value; – = inactive; ? = inconclusive; · = no result given; + = active, no number; [ ] = dose if it differs, or a comment. Rows were chosen to be rich in hits. Some 21% of all compounds tested hit in one or more screens of this group. Unless noted, calls come from the whole dose curve; as a rule, active = well fitted inhibition curve with a large enough effect; inconclusive = small, poorly fitted or top-dose-only effect, or another doubt; inactive = no such curve, though single readings can be large or run the other way.

SMILES	CHX counter	HCMV antiviral	Shiga toxin inh	Pf growth 96h	HCV inhibitor	Pf growth 48h
CCN1CCN(C(=O)c2ccc(C)c(S(=O)(=O)Nc3cccc(C)c3)c2)CC1	–	–	–	–	–	–
Cc1ccccc1OCC(=O)NNC(=O)CCN1C(=O)c2ccccc2C1=O	–	–	–	?	–	–
CC(C)OCCCN1C=C2C(=O)C(C)(OC(=O)CCc3ccccc3)C(=O)C=C2C=C1c1ccc(C#N)cc1 (stereo not drawn)	–	–	–	?	–	10µM
O=C(COc1ccc2c(c1)OCO2)NC12CC3CC(CC(C3)C1)C2	17	–	44	–	–	?
Cc1ccc(C(=O)O/N=C(\N)c2ccc(Br)cc2)cc1C	42	–	130	–	–	·
O=C(Nc1cccnc1)c1ccccc1-c1nc(-c2ccccc2F)no1	–	–	–	?	?	·
COc1ccc(S(=O)(=O)Nc2ccccc2OC)cc1C	–	–	–	–	–	–
Cc1ccc(C(=O)/C=C2\NCCNC2=O)cc1	32.4	–	10.1	–	–	–
S=C(Nc1ccc2cn[nH]c2c1)Nc1ccccc1Cl	72.6	–	51.0	–	–	–
O=[N+]([O-])c1ccc(O)c(NC(=S)Nc2ccccc2)c1	37.2	-89.5	–	·	–	–
CC(C)=CC(=O)OCC(=O)Nc1cc(C)cc(C)c1	–	–	–	–	–	–[5.75 µM]
NC(=O)C1CCN(c2nc(-c3ccccc3)nc3ccccc23)CC1	–	–	–	?	?	?
C=CCN(C(=O)c1cccc(N2C(=O)C3CC=CC(C)C3C2=O)c1)c1ccccc1 (stereo not drawn)	–	–	–	–	–	?
CCOc1ccc(NC(=O)CN(C)C(=O)c2ccc(NC3CC3)c([N+](=O)[O-])c2)cc1OCC	·	–	·	?	11µM	–
CC(=O)c1cccc(NS(=O)(=O)c2ccc(-c3cnc(C4CC4)o3)cc2)c1	–	-85	–	?	?	–
O=C(N/N=C/c1c[nH]c2ccccc12)c1ccccc1Cl	25.9	–	–	–	?	–
CCOc1cccc(/C=N/NC(=O)c2ccc3c(c2)OCCO3)c1O	29	+	82	?	?	?
CCc1ccc(Cn2c(CNS(=O)(=O)c3ccc(Cl)s3)nc3cccnc32)cc1	·	–	·	·	·	·
CCOc1ccc2c(c1)C(C)=CC(C)(C)N2S(=O)(=O)c1ccc(C)cc1	–	-79.1	–	?	–	–
O=C(CN1C(=O)/C(=C\c2ccccc2Br)Oc2ccccc21)NCCCN1CCOCC1	–	–	–	2.33µM	?	–
CC/C(Cc1ccccc1)=N\NC(=O)c1cc([N+](=O)[O-])cc([N+](=O)[O-])c1	–	–	–	–	–	–
CC(=O)c1cccc(S(=O)(=O)Nc2cccnc2)c1	–	–	–	–	–	–
CCc1nn2c(=O)cc(COC(=O)c3ccc(NC(=O)c4cccs4)cc3)nc2s1	·	–	·	·	·	·
COc1ccc(CN(C)CC(=O)Nc2sc3c(c2C#N)CCC3)cc1OC	–	–	–	–	11.2µM	–
N#Cc1c(NC(=O)CSc2nc(N)cc(=O)[nH]2)sc2c1CCCCCC2	–	?	–	–	?	–
SMILES	CHX counter	HCMV antiviral	Shiga toxin inh	Pf growth 96h	HCV inhibitor	Pf growth 48h
O=C(CSc1nc2nc(-c3cccs3)cc(C(F)(F)F)c2c(=O)[nH]1)Nc1ccc(F)c(F)c1	–	-97	–	–	?	–
CC1CCc2[nH]c3ccc(C(=O)N(C)CC(=O)Nc4ccccc4C(F)(F)F)cc3c2C1 (stereo not drawn)	·	-88	·	?	–	?
C=C(C)COc1ccc(-c2nc(N)ncc2Oc2ccccc2OC)c(O)c1	–	–	–	?	?	?
O=C(NCCCc1nc2ccccc2n1Cc1ccc(F)cc1)C1CCCCC1	·	–	·	·	·	·
CCc1c(C)c2ccc(O)c(CN3CCCC3)c2oc1=O	–	–	–	11.7µM	–	?
Cc1cccc(/C(N)=N/OC(=O)CCc2ccccc2)c1	32	–	52	–	–	–
CC(Sc1nc2cc([N+](=O)[O-])ccc2n1-c1cccc(C(F)(F)F)c1)C(=O)NC(N)=O (stereo not drawn)	–	–	–	0.66µM	–	0.59µM
O=C(OCc1nc2ccccc2c(=O)[nH]1)c1cccs1	19	–	–	–	–	·
CN(C(=O)CCc1nnc(-c2ccc(-c3ccccc3)cc2)o1)C1CCOCC1	–	–	30	–	–	?
Cc1ccc(NC(=O)c2c(C)nc3sc(C(=O)Nc4ccc(F)cc4)c(N)c3c2-c2ccccc2Cl)c(C)c1	·	–	·	·	·	·
CCCC12CN3CC(C)(CN(C1)C3c1ccc(OC)cc1)C2=O (stereo not drawn)	–	–	–	–	–	?
FC(F)(F)c1cnc(-c2cnc(-c3cccnc3)nc2)c(Cl)c1	48	–	116	–	–	–
CCOC(=O)C1=C(COC(=O)Cc2ccc(Br)cc2)NC(=O)NC1C (stereo not drawn)	–	–	–	–	–	–
CSCCCN1CCC(n2nccc2NC(=O)CCCc2ccccc2)CC1	–	–	–	?	?	?
Cc1onc(-c2ccccc2Cl)c1C(=O)Nc1sc2c(c1C#N)CCC2	–	?	–	·	–	?
COc1cc(C2CC(c3cccs3)=NN2C(=O)CCl)ccc1OC(F)F (stereo not drawn)	–	-96.8	62.9	?	11.2µM	?
CCOc1ccc2nc(N3CCCC(C(=O)NCc4ccccc4OC)C3)sc2c1 (stereo not drawn)	·	–	·	·	·	·
CC(C)(Oc1ccc(Cl)cc1)C(=O)NCCN1C(=O)S/C(=C/c2cccnc2)C1=O	–	?	–	?	–	?
Cc1ccc(S(=O)(=O)N(C)C)cc1NC(=O)COC(=O)CCC1CCCCC1	·	–	·	–	–	?
Cn1nc(C(=O)OCC(=O)c2ccc(Br)cc2)c2ccccc2c1=O	·	–	·	–	–	–
O=C(COc1ccccc1F)NCCc1ccc2c(c1)OCCO2	·	–	·	·	–	·
N#CC(C#N)=C(Nc1ccc(F)cc1)SCc1cccc(F)c1	–	-98.6	–	?	10µM	?
CN(C)c1ccc2nc3c(=O)[nH]c(=O)nc-3n(CC(O)C(O)C(O)CO)c2c1 (stereo not drawn)	–	–	–	–	–	4.1µM
CCc1c(C)sc2c1CCN(C(=O)Nc1cc(C)ccc1OC)C2c1ccc(F)cc1 (stereo not drawn)	·	–	·	·	·	·
COCCCNC(=O)CSC1=Nc2ccccc2C2=NC(c3ccccc3)C(=O)N12 (stereo not drawn)	–	-64	–	?	–	–
COCCN(C(=O)c1ccccc1F)c1nnc(-c2ccc(OC)cc2)s1	32	–	46	?	–	–
C=CC[C@H](CC(=O)N(CCO)Cc1ccccc1)C(=O)NC[C@H](OC(=O)[C@@H](CC=C)CC(=O)OC(C)(C)C)c1ccccc1	·	–	·	·	?	·
O=C1C(=Cc2cccs2)C(=O)c2ccccc21	46	–	–	–	–	–
